Reference: PubChem BioAssay (EPA / NIEHS)
Records with an inconclusive call do not appear. The source made the active and inactive calls. Rule for the calls, unless noted: active = hit-call score of the fitted dose curve at least 0.9, where 1 is the maximum; inactive = score below 0.9.

Legend:
[1] = CCTE_Shafer_MEA_dev_spike_duration_mean: CCTE's Neural Network Formation Assay for Mean Spike Duration, Shafer Lab (AID 2284051);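 note: mean network spike duration pooled as area under curve over DIV 5 to 12 recordings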
Summary of the method: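 Spontaneous activity was recorded on days 5, 7, 9 and 12 from rat cortical cultures grown on microelectrode arrays and dosed continuously from day 0, with media and compound renewed after the DIV 5 and 9 recordings. Network-spike duration was collapsed by area under the curve.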

[2] = CCTE_Shafer_MEA_dev_network_spike_duration_std: CCTE's Neural Network Formation Assay for Standard Deviation of Network Spike Duration, Shafer Lab (AID 2284052);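 note: hits are decreases in network spike duration SD versus DMSO vehicle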
Summary of the method: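 Network spike duration variability was collapsed across recordings on days 5, 7, 9 and 12 by trapezoidal area-under-curve and fitted downward against DMSO. Cultures were rat cortical neurons on PEI-coated MEA plates, dosed continuously from plating, refed with compound DIV 5/9.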

[3] = CCTE_Shafer_MEA_dev_per_network_spike_spike_number_mean: CCTE's Neural Network Formation Assay for Mean Number of Spikes in a Network Spike, Shafer Lab (AID 2284053)
Summary of the method: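 Mean spike count within each network spike, taken in a 0.05 s window at its peak, was recorded on days 5, 7, 9 and 12 and integrated as trapezoidal area under the curve. Rat cortical cultures on MEA plates received continuous compound from day 0, refreshed at medium changes on DIV 5 and 9.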

[4] = CCTE_Shafer_MEA_dev_per_network_spike_spike_percent: CCTE's Neural Network Formation Assay for Percent of Spikes in a Network Spike, Shafer Lab (AID 2284054)
Summary of the method: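 Metric: fraction of spikes falling in a 0.05 s window at network-spike peaks. Recordings were made on days 5, 7, 9 and 12 and collapsed by trapezoidal AUC. Cultures were rat cortical neurons on MEA plates, dosed continuously from plating, re-dosed at media changes.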

[5] = CCTE_Shafer_MEA_dev_LDH: CCTE's Lactate Dehydrogenase Assay for Cytotoxicity in the Neural Network Formation Assay, Shafer Lab (AID 2284068; active = hit-call score of the fitted dose curve at least 0.9, where 1 is the maximum;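 note: exposure for twelve days from plating with re-dosing on DIV 5 and 9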)
Summary of the method: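 Primary rat cortical neurons were cultured on PEI-coated MEA plates and exposed from plating through day 12, with compound renewed at medium changes on DIV 5 and 9. LDH activity was read spectrophotometrically; loss of signal versus DMSO indicates reduced viability.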

[6] = CCTE_Shafer_MEA_acute_LDH: CCTE's Lactate Dehydrogenase Assay for Cytotoxicity in the Neural Acute Assay, Shafer Lab (AID 2284086; active = hit-call score of the fitted dose curve at least 0.9, where 1 is the maximum;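 note: active means LDH release rises above DMSO vehicle level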)
Summary of the method: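 LDH absorbance at 490 nm in medium taken right after 40-min compound exposure; rat primary cortical neuron networks on MEA plates, days post-plating 13 or 15. Increase over DMSO baseline scored as cytotoxicity.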

[7] = CCTE_Shafer_MEA_dev_mutual_information_norm: CCTE's Neural Network Formation Assay for Mutual Information Normalization, Shafer Lab (AID 2284091)
Summary of the method: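 Shared information across electrodes, tracked on days 5, 7, 9 and 12 of network development and collapsed as trapezoidal area under the curve. Rat cortical cultures were treated continuously from plating, with treatment renewed at feeds on DIV 5 and 9; DMSO baseline, negative-direction fit.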

[8] = CCTE_Shafer_MEA_dev_correlation_coefficient_mean: CCTE's Neural Network Formation Assay for Mean Correlation Coefficient, Shafer Lab (AID 2284093)
Summary of the method: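 Primary rat cortical neurons on PEI-coated 48-well MEA plates (16 electrodes/well) were exposed from plating day 0 through DIV12, with compound renewed at DIV5 and 9. Pairwise spike correlations were averaged per well; trapezoidal AUC across DIV5, 7, 9, 12.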

[9] = IUF_NPC1b_proliferation_BrdU_72hr: Leibniz Research Institute for Environmental Medicine (IUF) 72-hour Neural Progenitor Cell Bromodeoxyuridine (BrdU) Proliferation Assay (NPC1b) (AID 2284207)
Summary of the method: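 Human fetal cortex-derived (GW 16-19) neural progenitor spheres, 0.25-0.35 mm, one per well in EGF/FGF proliferation medium, exposed to compound for 72 h at 37C, pH 7.2-7.6. BrdU incorporation over the final 16 h read by luminescence ELISA, relative to DMSO.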

[10] = IUF_NPC1a_proliferation_area_72hr: Leibniz Research Institute for Environmental Medicine (IUF) 72-hour Neural Progenitor Cell Proliferation Area Assay (NPC1a) (AID 2284208)
Summary of the method: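 hNPC spheres (human fetal cortex, GW 16-19), one per poly-Hema U-bottom well; EGF+FGF medium; dosed day 0, no re-dosing; 72 h, 37C, 5% CO2; phase-contrast sphere area; DMSO = baseline; minus-GF = positive ctrl.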

[11] = IUF_NPC1_viability_72hr: Viability Assessment at 72 hours in the Leibniz Research Institute for Environmental Medicine (IUF) Neural Progenitor Cell Proliferation Assay (NPC1) (AID 2284209)
Summary of the method: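 Alamar blue fluorescence (RFU) after 72 h exposure, normalized to DMSO baseline. hNPC spheres from GW 16-19 fetal cortex, single sphere per well in growth-factor medium; no compound renewal.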

[12] = CCTE_Mundy_HCI_Cortical_NOG_NeuriteLength: CCTE's Neurite Outgrowth Assay in rat cortical cells for Neurite Length, Mundy Lab (AID 2284213)
Summary of the method: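 First, rat primary cortical cells were plated and, 2 h later, given test chemical as a 1/10 dilution. Finally, βIII-tubulin immunostaining enabled automated imaging of neurite length.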

[13] = CCTE_Mundy_HCI_Cortical_Synap_Neur_Matur_NeuriteLength: CCTE's Synaptogenesis and Neurite Maturation Assay in rat cortical cells for Neurite Length, Mundy Lab (AID 2284214)
Summary of the method: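 Read-out: high-content imaging of MAP2-labelled neurites, with synaptophysin and Hoechst co-stain, in rat cortical cultures fixed at DIV 12. Activity fitted in positive direction relative to DMSO baseline.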

[14] = CCTE_Mundy_HCI_Cortical_Synap_Neur_Matur_NeuriteSpotCountPerNeuron: CCTE's Synaptogenesis and Neurite Maturation Assay in rat cortical cells for Neurite Spot Count per Neuron Count, Mundy Lab (AID 2284215)
Summary of the method: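 Read-out: neurite-associated synaptophysin puncta per neuron, imaged by high-content analysis after MAP2, synaptophysin and Hoechst staining. Rat primary cortical cultures, dosed DIV 7 through DIV 12; DMSO served as baseline.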

[15] = CCTE_Mundy_HCI_Cortical_Synap_Neur_Matur_SynapseCount: CCTE's Synaptogenesis and Neurite Maturation Assay in rat cortical cells for Synapse Count, Mundy Lab (AID 2284218)
Summary of the method: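 Read-out: synapse number per neuron, automated high-content imaging of fixed cells immunostained for MAP2 and synaptophysin plus Hoechst nuclei. Rat primary cortical cultures, AraC at DIV 5, chemical dosing DIV 7–12. Positive-direction fit relative to DMSO.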

[16] = CCTE_Mundy_HCI_hN2_NOG_NeuriteCount: CCTE's Neurite Outgrowth Assay in human hN2 cells for Neurite Count, Mundy Lab (AID 2284219; active = hit-call score of the fitted dose curve at least 0.9, where 1 is the maximum)
Summary of the method: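 In this morphology assay, hNP1-derived neurons received test chemical 2 h post-plating and were fixed two days later in warm paraformaldehyde/sucrose containing Hoechst 33342. Neurites, labelled by rabbit anti-βIII-tubulin (1:800) and Alexa Fluor-488 (1:500), were counted automatically.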

[17] = CCTE_Mundy_HCI_hN2_NOG_NeuriteLength: CCTE's Neurite Outgrowth Assay in human hN2 cells for Neurite Length, Mundy Lab (AID 2284220; active = hit-call score of the fitted dose curve at least 0.9, where 1 is the maximum)
Summary of the method: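 Plate hNP1-derived neurons, then add chemical 2 h later as a 1/10 dilution. Stain with anti-βIII-tubulin then Alexa Fluor-488 secondary, and image automatically to measure neurite length.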

[18] = CCTE_Mundy_HCI_Cortical_Synap_Neur_Matur_CellBodySpotCount: CCTE's Synaptogenesis and Neurite Maturation Assay in rat cortical cells for Cell Body Spot Count, Mundy Lab (AID 2284223)
Summary of the method: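 Read-out: cell body-associated synaptophysin puncta per neuron, imaged after MAP2, synaptophysin and Hoechst staining. Rat cortical cells, AraC DIV 5, chemical dosing DIV 7, fixation DIV 12. Activity fitted in positive direction relative to DMSO baseline.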

[19] = CCTE_Mundy_HCI_hNP1_Pro_ResponderAvgInten: CCTE's Proliferation Assay in human neuroprogenitor cells, Mundy Lab (AID 2284224; active = hit-call score of the fitted dose curve at least 0.9, where 1 is the maximum;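 note: human neural progenitor cells hNP1 derived from WA09 embryonic stem cells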)
Summary of the method: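 Proliferation was scored as BrdU labelling intensity in human neural progenitors derived from WA09 embryonic cells, measured 26.25 hours after chemical dosing. Activity was fitted relative to DMSO.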

[20] = CCTE_Mundy_HCI_Cortical_NOG_NeuronCount: CCTE's Neurite Outgrowth Assay in rat cortical cells for Neuron Count, Mundy Lab (AID 2284236; active = hit-call score of the fitted dose curve at least 0.9, where 1 is the maximum;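 note: neurons counted by imaging betaIII-tubulin and Hoechst stained cortical cells; cells exposed to compound for about 48 hours before fixation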)
Summary of the method: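 Read-out: neuron number by high-content imaging of betaIII-tubulin (Alexa Fluor-488) and Hoechst-labelled rat primary cortical cells.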

[21] = CCTE_Mundy_HCI_hNP1_Casp3_7: CCTE's Caspase-Glo 3/7 Assay in human neuroprogenitor cells for Apoptosis, Mundy Lab (AID 2284240)
Summary of the method: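 Apoptosis is scored by activated caspase-3/7 luminescence in WA09-derived neural progenitor cells, measured 26.5 h after chemical dosing. Values represent gain of signal relative to DMSO vehicle.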

[22] = IUF_NPC2c_oligodendrocyte_migration_120hr: Leibniz Research Institute for Environmental Medicine (IUF) 120-hour Neural Progenitor Cell Migration Assay for Oligodendrocyte Migration (NPC2c) (AID 2284297);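 note: O4-positive oligodendrocyte migration distance divided by radial glia migration distance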
Summary of the method: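 hNPC spheres (GW 16-19 cortex), PDL/laminin, DMEM/F12 3:1 + 1% N2, 37C. Dosing day 0–5, half feed day 3, DMSO ≤0.1%. Fixed 120 h; O4 ICC + Hoechst, HCI. Readout: mean oligodendrocyte distance from sphere edge / radial glia distance.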

[23] = IUF_NPC2a_radial_glia_migration_120hr: Leibniz Research Institute for Environmental Medicine (IUF) 120-hour Neural Progenitor Cell Migration Assay for Radial Glia Migration (NPC2a) (AID 2284298)
Summary of the method: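 Hoechst-stained nuclei imaged at 120 h; algorithm maps sphere core by densest nuclei, sets migration edge at density threshold, gives radial glia migration distance (um) per well vs DMSO. hNPC spheres (0.3 mm), PDL/laminin, DMEM/F12 3:1 + 1% N2.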

[24] = IUF_NPC2a_radial_glia_migration_72hr: Leibniz Research Institute for Environmental Medicine (IUF) 72-hour Neural Progenitor Cell Migration Assay for Radial Glia Migration (NPC2a) (AID 2284299)
Summary of the method: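 Readout: mean of four manual brightfield measurements of radial glia migration distance (um) at 72 h. hNPC spheres (0.3 mm) exposed to 7 compound concentrations plus solvent control on PDL/laminin, 37C, 5% CO2; activity fitted relative to DMSO.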

[25] = IUF_NPC2b_neuronal_migration_120hr: Leibniz Research Institute for Environmental Medicine (IUF) 120-hour Neural Progenitor Cell Migration Assay for Neuron Migration (NPC2b) (AID 2284300)
Summary of the method: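 hNPC spheres, PDL/laminin, DMEM:F12 3:1 + 1% N2, 37C/5% CO2; 7 concentrations + solvent control (DMSO ≤0.1%), 5 d exposure, half-feed day 3. Fix 120 h, TUBB3 ICC, HCI: mean neuron migration distance ÷ glia distance.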

[26] = IUF_NPC3_neuronal_differentiation_120hr: Leibniz Research Institute for Environmental Medicine (IUF) 120-hour Neuronal Differentiation Assay (NPC3) (AID 2284301)
Summary of the method: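 Value is percent TUBB3-positive neurons among Hoechst-stained nuclei in the migration area, scored by trained CNN after 120 h differentiation. Primary hNPC spheres on poly-D-lysine/laminin, N2 medium, continuous dosing from day 0, half-refeed day 3; DMSO reference.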

[27] = IUF_NPC4_neurite_length_120hr: Leibniz Research Institute for Environmental Medicine (IUF) 120-hour Neuronal Morphology Assay for Neurite Length (NPC4) (AID 2284302)
Summary of the method: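 Neurite length, the mean in um across TUBB3-stained neurons, is derived by skeletonization of high-content images after 120 h differentiation. Compound exposure, 7 concentrations plus solvent control, ran from plating of hNPC spheres on poly-D-lysine/laminin, with medium half-replaced on day 3.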

[28] = IUF_NPC5_oligodendrocyte_differentiation_120hr: Leibniz Research Institute for Environmental Medicine (IUF) 120-hour Oligodendrocyte Differentiation Assay (NPC5) (AID 2284304; active = hit-call score of the fitted dose curve at least 0.9, where 1 is the maximum;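 note: primary human fetal neural progenitor spheres plated to migrate and differentiate; share of O4-positive cells among Hoechst nuclei found by CNN image analysis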)
Summary of the method: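 hNPC spheres, fetal cortex GW 16-19; PDL/laminin, DMEM:F12 3:1 + 1% N2, 37C/5% CO2; 7 concentrations + solvent control, 5 d exposure, half-change day 3. Readout: %O4+ of Hoechst+ nuclei in migration area, CNN classification; DMSO baseline.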

[29] = IUF_NPC2-5_cytotoxicity_72hr: Cytotoxicity Assessment at 72 hours in the Leibniz Research Institute for Environmental Medicine (IUF) Neural Progenitor Cell Migration and Differentiation Assay for Cytotoxicity (NPC2-5) (AID 2284306; active = hit-call score of the fitted dose curve at least 0.9, where 1 is the maximum;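 note: LDH release into supernatant measured by resorufin fluorescence marking membrane damage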)
Summary of the method: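 Membrane-integrity cytotoxicity at 72 h, read as LDH-driven resorufin fluorescence in supernatant. hNPC spheres from fetal cortex differentiate on coated plates in N2 medium, 37C, 5% CO2; seven serial compound concentrations plus solvent control (DMSO ≤0.1%).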

[30] = IUF_NPC2-5_cytotoxicity_120hr: Cytotoxicity Assessment at 120 hours in the Leibniz Research Institute for Environmental Medicine (IUF) Neural Progenitor Cell Migration and Differentiation Assay (NPC2-5) (AID 2284307; active = hit-call score of the fitted dose curve at least 0.9, where 1 is the maximum)
Summary of the method: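 hNPC spheres on PDL/laminin, N2 medium, 37C; 7 concs + solvent control, DMSO ≤0.1%; 5-day exposure, half medium changed day 3. LDH in supernatant at 120 h, resazurin→resorufin fluorescence, gain-of-signal.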

[31] = IUF_NPC2-5_cell_number_120hr: Cell Number Assessment at 120 hours in the Leibniz Research Institute for Environmental Medicine (IUF) Neural Progenitor Cell Migration and Differentiation Assay (NPC2-5) (AID 2284308);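 note: count of Hoechst-stained nuclei in migration zone around plated human neural progenitor spheres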
Summary of the method: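 Hoechst-stained nuclei within the migration area were counted by automated high content imaging after 120 h. Single hNPC spheres differentiated on poly-D-lysine/laminin in DMEM/F12 (3:1) with 1% N2, compound present throughout, DMSO ≤0.1%.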

[32] = IUF_NPC2-5_viability_120hr: Viability Assessment at 120 hours in the Leibniz Research Institute for Environmental Medicine (IUF) Neural Progenitor Cell Migration and Differentiation Assay (NPC2-5) (AID 2284312)
Summary of the method: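 Alamar blue resorufin fluorescence read after 5 days of differentiation, with compound present from day 0 and replenished at day 3. Primary hNPC spheres on laminin-coated plates, 37C; seven concentrations plus solvent control, fitted against DMSO.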

[33] = IUF_NPC1_cytotoxicity_72hr: Cytotoxicity Assessment at 72 hours in the Leibniz Research Institute for Environmental Medicine (IUF) Neural Progenitor Cell Proliferation Assay (NPC1) (AID 2284332; active = hit-call score of the fitted dose curve at least 0.9, where 1 is the maximum;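 note: rising LDH signal means more cytotoxicity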)
Summary of the method: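 LDH in supernatant, resazurin→resorufin fluorescence (RFU), 72 h exposure, no re-dosing. Cells: primary hNPC spheres, one per well, EGF+FGF medium, 37C/5% CO2, pH 7.2-7.6. Fit: positive direction vs baseline and dynamic range.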

Measured: outcome

CC1(C)S[C@@H]2[C@H](NC(=O)[C@H](N)c3ccc(O)cc3)C(=O)N2[C@H]1C(=O)O
inactive: all assays above
